Hit rate of the full screen: of about 3,400 compounds, about 840 (25%) were called active. Roughly 11% stayed inconclusive and do not appear here. Only a sample is shown. Entries with a potency or affinity are not part of this list. Unmarked numbers belong to inactive results.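 How the source made its calls: active means fitted half-maximal concentration of signal decrease at or below twice the sample's top tested concentration; inconclusive means flat curve between -70 and -30 percent, or poor fit; inactive means flat within 30 percent, signal rise, or potency above limit.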
Assay: inhibitors of Toxoplasma growth in IFN-γ-primed HeLa – cell-based, ME49Luc, luciferase, 72 h, dose response (AID 1259418)
Conditions: T. gondii ME49Luc in IFN-y HeLa, stronger effect = lower value, -100% = high-dose IFN-γ control wells; at 19.5 µM unless noted

Structure (SMILES)	max activity
Cc1ccc(C(=O)Nc2c(C(=O)N3CCN(c4ccccn4)CC3)[nH]c3ccc(C)cc23)cc1	31.1% [at 0.68 µM]
Cc1ccc2c(c1C)-n1cccc1C1(CCN(C(=O)c3ccccc3C(F)(F)F)CC1)N2	-6.6% [at 5 µM]
COc1cc(OC)cc(C(=O)N2CCC3(CC2)Nc2cc(F)ccc2-n2cccc23)c1	10.1%
COc1ccc(OCC(=O)N2CCC3(CC2)Nc2cc(F)ccc2-n2cccc23)cc1	4.86% [at 10 µM]
COc1ccc2c(c1)NC1(CCN(C(=O)c3cc(OC)c(OC)c(OC)c3)CC1)c1cccn1-2	9.35% [at 0.35 µM]
COc1ccc2c(c1)NC1(CCN(C(=O)COc3cccc(C)c3)CC1)c1cccn1-2	-5.04% [at 0.16 µM]
COc1ccc(-c2nc(Nc3ccc(F)cc3Cl)c3ccccc3n2)cc1	8.01%
Cc1oc(-c2ccccc2)nc1Cn1nnc(-c2nc(-c3ccc(Cl)cc3)no2)c1C	11.1%
N#CCSC1=Nc2ccccc2C2=NC(CC(=O)NC3CCCCC3)C(=O)N12 (stereo not given)	23.6% [at 10 µM]
COCC1CN(C(=O)c2cc(C)on2)Cc2c1cnn2CC1CC1 (stereo not given)	27.1%
CC(=O)N1Cc2ncn(CC3CC3)c2C(COCC2CCOCC2)C1 (stereo not given)	8.65%
CCOc1ccccc1C(=O)N1CCC2(CC1)Nc1ccc(C)c(C)c1-n1cccc12	-6.2% [at 2.6 µM]
COc1ccc(S(=O)(=O)N(Cc2nc(-c3cccc(Cl)c3)oc2C)c2ccccc2OC)cc1	-7.97% [at 5 µM]
COc1ccccc1N(Cc1nc(-c2ccccc2)oc1C)S(=O)(=O)c1ccccc1	-5.89% [at 0.35 µM]
CCOc1ccc(NC(=O)Nc2ccc(-c3nc(-c4ccc(C)cc4)co3)cc2)cc1	62.7%
N#CCSC1=Nc2ccccc2C2=NC(CCC(=O)NCc3ccc4c(c3)OCO4)C(=O)N12 (stereo not given)	17.8%
CCc1c(C)sc2c1CCN(Cc1nc(-c3cc(C)ccc3C)oc1C)C2c1ccccc1 (stereo not given)	12.6% [at 5 µM]
CN1CCN(C(=O)Cc2ccsc2)Cc2cccnc21	40%
Cc1ccnc(Nc2nc(C)c(C(=O)N3CCC(C(N)=O)(N4CCCCC4)CC3)s2)c1	-7.52% [at 0.35 µM]
COc1ccc(-c2nc(Nc3ccc(CN4CCCCC4)cc3)c3ccccc3n2)cc1	10.9% [at 10 µM]
CCN(CCNc1nc(-c2ccccc2Cl)nc2ccccc12)c1cccc(C)c1	12.3%
COc1ccc(-c2nc(Nc3cc(OC)ccc3OC)c3ccccc3n2)cc1	-18.7% [at 5 µM]
COc1ccc(-c2nc(Nc3ccccc3)c3ccccc3n2)cc1	6.36% [at 10 µM]
COc1ccc(-c2nc(Nc3ccccc3OC)c3ccccc3n2)cc1	20%
CCc1ccc(Nc2nc(-c3ccc(OC)cc3)nc3ccccc23)cc1	-16.2% [at 0.35 µM]
Clc1ccccc1-c1nc(NCCCc2ccccc2)c2ccccc2n1	-24.4% [at 10 µM]
COc1ccc(Nc2nc(-c3ccc(OC)cc3)nc3ccccc23)cc1	12.9%

Structure (SMILES)	max activity
Cc1ccccc1CC(=O)N1CCC2(CC1)Nc1cc(F)ccc1-n1cccc12	10.3% [at 0.68 µM]
CCOC(=O)c1cccc(NC(=O)Nc2ccc(-c3nc(-c4ccc(C)cc4C)co3)cc2)c1	-3.92% [at 1.35 µM]
CCOc1ccc(-c2nc(CN3CCN(C(=O)Nc4cccc(C)c4C)CC3)c(C)o2)cc1	-7.65% [at 0.68 µM]
O=C(CC1Nc2c3ccccc3nc(=S)n2C1=O)NCCc1ccccc1 (stereo not given)	-10.8% [at 0.68 µM]
Cc1ccc(C)c(-c2coc(-c3ccc(NC(=O)NCc4cccc(F)c4)cc3)n2)c1	9.05%
Cc1oc(-c2cccc(Cl)c2)nc1CSc1nc2c(c(=O)[nH]1)CN(C(C)C)CC2	17.7% [at 0.68 µM]
COc1ccc(-c2nc(Nc3ccc(Cl)cc3)c3ccccc3n2)cc1	10.4% [at 0.35 µM]
COc1ccc(-c2nc(Nc3ccc(C)c(Cl)c3)c3ccccc3n2)cc1	13% [at 0.35 µM]
CCOc1ccc(Nc2nc(-c3ccc(OC)cc3)nc3ccccc23)cc1	9.36%
COc1ccc(-c2nc(Nc3ccc(F)cc3)c3ccccc3n2)cc1	-11.2% [at 2.6 µM]
O=C(Cc1cccc(F)c1)N1CCC2(CC1)Nc1cc(F)ccc1-n1cccc12	-7.02% [at 2.6 µM]
CCOc1ccccc1CNc1nc(-c2ccc(Cl)cc2)nc2ccccc12	22.2%
COc1ccccc1NC(=O)Nc1ccc(-c2nc(-c3ccccc3)co2)cc1	62.5% [at 10 µM]
COc1cccc(CC(=O)Nc2ccc(-c3nc(-c4cc(C)ccc4C)co3)cc2)c1	-7.87%
CCC(C)Nc1nc(-c2ccc(Cl)cc2)nc2ccccc12 (stereo not given)	-11.3% [at 10 µM]
CCCNC(=O)[C@H]1[C@H](CO)[C@H]2Cn3c(ccc(C4=CCCCC4)c3=O)[C@H]2N1Cc1ccccc1F	16.8% [at 10 µM]
CN1[C@@H]2c3ccc(/C=C/c4ccccc4)c(=O)n3C[C@H]1[C@H](CO)[C@H]2C(=O)NC1Cc2ccccc2C1	43.1% [at 5 µM]
O=C(CCn1cnc2cc(-c3noc(CCc4c[nH]c5ccccc45)n3)ccc21)N1CCCC1	-14.5% [at 0.16 µM]
O=C(CCn1cnc2cc(-c3noc(-c4cccc5[nH]ccc45)n3)ccc21)N1CCCC1	-15.6% [at 0.35 µM]
COc1ccc(NC(=O)Nc2ccc(-c3nc(-c4ccc(C)cc4)co3)cc2)cc1	43.2% [at 10 µM]
CC(C)NC(=O)N1CCC2(CC1)OCCN(CCO)c1ccccc12	20.9%
Cc1ccc(NC(=O)Nc2ccc(-c3nc(-c4ccccc4)co3)cc2)cc1	19.9% [at 0.16 µM]
N#Cc1ccc(-c2ccc3c(c2)[C@H]2[C@H](CCN2C(=O)C2CCCCC2)[C@@H](CO)N3)cc1	27.2% [at 10 µM]
COc1ccc(-c2nc(Cn3nnc(-c4nc(-c5ccc(Cl)cc5)no4)c3C)c(C)o2)cc1	6.38%
CCC(C(=O)N1CCC[C@@H]1C(=O)NCCc1csc(C)n1)c1ccccc1 (stereo not given in full)	9.81% [at 0.35 µM]
COc1cc(-c2noc(-c3nnn(Cc4nc(-c5ccccc5)oc4C)c3C)n2)cc(OC)c1OC	6.25% [at 0.35 µM]
COc1ccc2c(c1)NC1(CCN(C(=O)c3ccc(C)c(F)c3)CC1)c1cccn1-2	5.27% [at 0.68 µM]

Structure (SMILES)	max activity
Cc1ccccc1Cn1cccc1CNS(=O)(=O)c1ccc2c(c1)CCC(=O)N2	13.6% [at 2.6 µM]
O=C(CC1N=C2c3ccccc3N=C(SCc3cccc(F)c3)N2C1=O)NCc1cccs1 (stereo not given)	-23.9% [at 5 µM]
O=C(CCC1N=C2c3ccccc3N=C(SCc3cccc(Cl)c3)N2C1=O)NCc1ccco1 (stereo not given)	24.8% [at 5 µM]
NC(=O)C1(N2CCCCC2)CCN(c2ncc(NC(=O)c3cccc(Cl)c3)cc2C(=O)O)CC1	5.69%
COc1ccc(-c2nc(N3CCc4ccccc43)c3ccccc3n2)cc1	-12.2% [at 0.35 µM]
CCS(=O)(=O)N1CCC(C(=O)NCCc2csc(-c3cccs3)n2)CC1	-17.6%
COc1ccc(-c2nc(Nc3ccc(F)cc3F)c3ccccc3n2)cc1	10.1%
Cc1ccc2c(c1C)-n1cccc1C1(CCN(C(=O)c3ccc(Br)cc3)CC1)N2	7.92% [at 0.16 µM]
COc1cc(C(=O)Nc2ccc(-c3nc(-c4ccc(C)cc4)co3)cc2)cc(OC)c1OC	54.9% [at 10 µM]
C[C@@H]1CN([C@@H](C)CO)C(=O)c2cccc(NC(=O)NC3CCCCC3)c2O[C@H]1CN(C)Cc1ccc(C(F)(F)F)cc1	7.51%
C[C@H]1CN([C@@H](C)CO)C(=O)c2cccc(NC(=O)c3ccc(-c4nccs4)cc3)c2O[C@@H]1CN(C)C(=O)Nc1ccc(C(F)(F)F)cc1	30.7% [at 5 µM]
CCCN(CCC)c1nc(-c2ccc(Cl)cc2)nc2ccccc12	25.7%
COc1ccc(-c2nc(Cn3nnc(-c4nc(-c5cccc(F)c5)no4)c3C)c(C)o2)cc1	5.24% [at 10 µM]
CCOc1ccccc1NC(=O)Nc1ccc(-c2nc(-c3ccc(C)cc3)co2)cc1	-10.4%
O=C(CC1CC1)N[C@H]1CN(C(=O)c2ccoc2)C[C@@H]2CCCO[C@H]21	19.7%
CCc1onc(C)c1C1CCCN1C(=O)c1cc(C(F)(F)F)nn1C (stereo not given)	5.66% [at 0.16 µM]
O=C(Nc1ccc(-c2nc(-c3ccccc3)co2)cc1)Nc1ccccc1Cl	29.7% [at 10 µM]
NCCNC(=O)c1nc(-c2ccc(Br)o2)no1	8.96% [at 10 µM]
COc1ccc(-c2nc(C)c(-c3ccc(SCc4ccc(C)cc4)nn3)s2)cc1	10.6% [at 2.6 µM]
COc1cccc(-c2nc(C)c(-c3ccc(SCc4ccc(C)cc4)nn3)s2)c1	22.3% [at 10 µM]
COc1cccc(-c2nc(C)c(-c3ccc(SCc4ccc(Br)cc4)nn3)s2)c1	-17.9%
Cc1nc(-c2ccc(F)cc2)sc1-c1ccc(SCc2c(F)cccc2Cl)nn1	12.7% [at 0.68 µM]
COc1cccc(-c2nc(C)c(-c3ccc(SCc4ccc(Cl)cc4Cl)nn3)s2)c1	-7.13% [at 1.35 µM]
COc1ccc(-c2nc(C)c(-c3ccc(SCc4c(F)cccc4Cl)nn3)s2)cc1	6.69% [at 0.16 µM]
COc1cccc(-c2nc(C)c(-c3ccc(SCc4ccc(C(F)(F)F)cc4)nn3)s2)c1	7.57% [at 0.16 µM]
Cc1nc(-c2ccc(F)cc2)sc1-c1ccc(SCc2ccc(F)cc2)nn1	12.7% [at 5 µM]

— PubChem BioAssay AID1259418 (Broad Institute, 2018)
